Bioassay records (PubChem BioAssay)
RXFP1 antag = qHTS Assay for Antagonists of the Relaxin Receptor RXFP1 | HEK293-RXFP1, relaxin-stimulated cAMP HTRF, 30 min; stronger effect = lower value | activity change, negative = inhibition, % at 57.5 µM | 350,000 tested, 0.59% active | AID 1259400, 2018;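 active means activity change of -60% or lower, but not beyond a set lower limit; inconclusive means change between -60% and -40%, or beyond the set limit; inactive means change above -40%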; further: on the % scale 0 is the no-effect control and ±100 the full control effect
Target sequence (Q9HBX9 whole entry, looked up): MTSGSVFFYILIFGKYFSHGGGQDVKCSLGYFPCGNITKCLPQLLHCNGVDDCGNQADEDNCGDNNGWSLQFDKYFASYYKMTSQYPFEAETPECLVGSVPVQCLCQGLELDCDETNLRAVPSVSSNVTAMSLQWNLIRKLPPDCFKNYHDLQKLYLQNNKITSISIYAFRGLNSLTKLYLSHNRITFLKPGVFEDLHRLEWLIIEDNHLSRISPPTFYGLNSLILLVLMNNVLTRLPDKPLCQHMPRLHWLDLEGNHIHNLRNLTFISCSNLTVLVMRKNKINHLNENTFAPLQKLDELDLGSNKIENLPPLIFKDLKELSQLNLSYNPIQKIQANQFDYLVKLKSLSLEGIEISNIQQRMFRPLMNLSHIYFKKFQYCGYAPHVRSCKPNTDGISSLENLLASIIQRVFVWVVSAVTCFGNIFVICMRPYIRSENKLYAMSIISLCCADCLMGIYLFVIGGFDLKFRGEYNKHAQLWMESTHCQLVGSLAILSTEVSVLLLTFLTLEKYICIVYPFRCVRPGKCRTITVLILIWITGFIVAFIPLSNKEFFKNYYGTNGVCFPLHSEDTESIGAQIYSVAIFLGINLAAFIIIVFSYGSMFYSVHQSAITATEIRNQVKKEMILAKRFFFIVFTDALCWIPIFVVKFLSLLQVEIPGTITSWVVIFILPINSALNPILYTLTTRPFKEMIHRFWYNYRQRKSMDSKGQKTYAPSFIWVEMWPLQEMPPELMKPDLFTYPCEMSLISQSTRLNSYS
gsp ag = qHTS for Agonist of gsp, the Etiologic Mutation Responsible for Fibrous Dysplasia/McCune-Albright Syndrome: qHTS | gsp mutant cells, cAMP HTRF, 30 min | Potency, µM (top dose mostly 76.9 µM), for the others: at the top dose activation (cAMP increase), usual class: activators | 340,000 tested, 0.13% active; active means well fitted activation curve with a large enough effect; inconclusive means small, poorly fitted or top-dose-only effect, or another doubt; inactive means no such curve, though single readings can be large or run the other way; cell line not stated here;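 further: phosphodiesterase inhibitor Ro 20-1724 added with compounds to block cAMP breakdown; potency means the concentration at half of the fitted maximal effect; nearly all actives have a fitted effect of over 60% in size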
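Cells stably selected in G418 were plated at 2000/well, grown 16-24 hr, then given compounds in DMSO with the PDE inhibitor […] (300 uM solution added) for 30 min at 37C; cAMP was read by HTRF.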
RXFP1 agonist = qHTS Assay for Agonists of the Relaxin Receptor RXFP1; HEK293T-RXFP1 cAMP TR-FRET, 30 min; response scale: percent of porcine relaxin response, buffer zero; Relaxin receptor 1 (Homo sapiens), Q9HBX9; AID 2676, 2010; 370,000 tested, 0.3% active; Potency, µM (series often up to 57.5 µM), for inactives: at the top dose activation, most hits filed as activators; active means well fitted activation curve with a large enough effect; inconclusive means small, poorly fitted or top-dose-only effect; further: potency means the concentration at half of the fitted maximal effect; on the % scale 0 is the no-effect control and ±100 the full control effect; nearly all actives have a fitted effect of over 60% in size
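Agonist response is measured as cAMP accumulation in an RXFP1-transfected HEK293T line under PDE4 inhibition. Values are scaled between buffer-only and 29 nM porcine relaxin, and EC50s come from standard Hill equation fits.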
gsp antag = qHTS for Antagonists of gsp, the Etiologic Mutation Responsible for Fibrous Dysplasia/McCune-Albright Syndrome: qHTS; gsp-mutant cells, cAMP HTRF, 30 min; Potency, µM (top dose mostly 76.9 µM), inactives show at the top dose activity change, negative = inhibition, usual class: inhibitors; 340,000 tested, 0.4% active; AID 624288, 2012; calls by dose curve; cell line not stated here;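 further: intracellular cAMP measured with PDE inhibitor Ro 20-1724 present during compound exposure; potency means the concentration at half of the fitted maximal effect; on the % scale 0 is the no-effect control and ±100 the full control effect; nearly all actives have a fitted effect of over 65% in size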
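G418-selected cells were plated in DMEM/10% FBS for 16-24 h at 37C, then treated with compounds plus the PDE inhibitor […] (300 uM solution added) for 30 min at 37C. Intracellular cAMP was measured by HTRF after 30 min lysis at room temperature.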
* marks the source's active call; other numbers are inactive results; ! = a repeat was not active; [ ] = dose if it differs, or a comment. Compounds with a hit are over-represented: about 0.9% of the library has one in this group of screens.

`Cc1cccc(C(=O)Nc2nnc(S(=O)(=O)N(C)Cc3ccco3)s2)c1` gave RXFP1 antag 2.9, gsp ag 38.1%, RXFP1 agonist 14.1µM*! and gsp antag -8.7%.
`O=C(NCc1cccnc1)C1CCN(S(=O)(=O)c2cc(Cl)ccc2Cl)CC1` gave RXFP1 antag -88.0*, gsp ag 6.1%, RXFP1 agonist 0.3% and gsp antag 0.9%.
CC1CCN(C(=O)c2cnn(-c3cccc(Cl)c3)c2C2CCN(C(=O)OC(C)(C)C)CC2)CC1 was read as RXFP1 antag -16.8 and RXFP1 agonist -0.1%.
`COc1ccc2[nH]c(=O)c(CN(CC3CCCO3)C(=O)Nc3ccc(F)cc3)cc2c1` (configuration not stated) gave gsp ag 10.5%, RXFP1 agonist -0.6% and gsp antag 31.6µM*.
Screening COc1ccc(OC)c(NC(=O)Cn2nc3c(cc2=O)CCCC3)c1 returned RXFP1 agonist 0.4%.
Cc1ccc(C(=O)c2coc3cc([N+](=O)[O-])c(O)c([N+](=O)[O-])c23)cc1 was read as RXFP1 antag -6.0, gsp ag -68.0%, RXFP1 agonist -2.0% and gsp antag 35.5µM*.
`COc1cc(OC)c(NC(=O)c2cc3ccccc3cc2O)cc1Cl` gave RXFP1 antag -18.9, gsp ag -3.9% and gsp antag 31.6µM*.
O=C(O)Cn1c(=O)n(Cc2ccc(Br)cc2F)c(=O)c2ccc(Cl)cc21 was read as RXFP1 antag -23.7.
`COc1ccccc1C(=O)Nc1ccc(C(=O)Nc2ccccc2C(=O)O)cc1` gave RXFP1 antag -18.0, gsp ag inconclusive, RXFP1 agonist 2.0% and gsp antag 35.5µM*.
CCc1ccc(NC(=O)CSc2nc3n[nH]c(C)c3c(=N)n2-c2ccccc2C)cc1 was read as RXFP1 antag -19.1 and RXFP1 agonist 16.0%.
CC(C)CN1C(=O)c2ccc(C(=O)Nc3ccc(O)cc3C(=O)O)cc2C1=O was read as RXFP1 antag -3.3, gsp ag 10.0%[15.4 µM], RXFP1 agonist 1.0% and gsp antag -20.1%.
COc1ccc(NS(=O)(=O)c2ccc3c(c2)Cc2ccccc2-3)cn1 was read as RXFP1 antag 0.6, gsp ag -7.7%, RXFP1 agonist 1.4% and gsp antag 28.2µM*.
For COc1ccc(/C=C/C(=O)Nc2ccc(C)c(S(=O)(=O)N3CCOCC3)c2)cc1 the results were gsp antag 31.6µM*.
For COc1cccc(C2/C(=C(\O)c3ccc4c(c3)OCCO4)C(=O)C(=O)N2CCCN2CCOCC2)c1OC (configuration not stated) the results were RXFP1 antag 17.4, gsp ag 8.91µM*, RXFP1 agonist 28.4% and gsp antag 26.4%.
Screening CCc1cc2c(=O)nc3n(c2s1)Cc1ccccc1/C3=C(/O)c1cccc([N+](=O)[O-])c1 returned RXFP1 antag 17.0, gsp ag 3.16µM*, RXFP1 agonist inconclusive and gsp antag 10.6%.
For O=Cc1cc(N=Nc2ccccc2Cl)ccc1O the results were RXFP1 antag -64.8*, gsp ag -16.5%, RXFP1 agonist -2.3% and gsp antag inconclusive.
Screening CCN1C(=O)/C(=C/c2cn(-c3ccccc3)nc2-c2cccnc2)SC1=S returned RXFP1 antag -2.7, gsp ag -3.6% and gsp antag inconclusive.
`COc1ccc(C(C)=O)cc1CSc1nnc(Nc2ccc(C)cc2C)s1` gave RXFP1 antag 4.7, gsp ag -13.9%[15.4 µM], RXFP1 agonist 1.5% and gsp antag -29.2%.
`Nc1ccc([N+](=O)[O-])c(C(F)(F)F)c1` gave RXFP1 antag 15.9.
For COc1ccc(C(=O)N2CCc3cc(OC)c(OC)cc3C2COc2ccccc2OC)cc1 (configuration not stated) the results were RXFP1 agonist 6.4%.
Cc1[nH]n(-c2ncc(-c3ccc(Cl)cc3)s2)c(=O)c1C(c1ccc(Cl)cc1)C(C#N)C#N (configuration not stated) was read as RXFP1 antag -87.8*, gsp ag -6.4%[15.4 µM], RXFP1 agonist 0.7% and gsp antag -7.3%.
Screening Cc1cccc(OCC(=O)Nc2ccccc2C(=O)OCc2cc(=O)n3ccsc3n2)c1 returned RXFP1 antag 0.0 and RXFP1 agonist inconclusive.
COc1ccc(-c2nc(CCNC(=O)Cc3ccc(F)cc3)cs2)cc1 was read as RXFP1 antag -25.1 and RXFP1 agonist -2.5%.
`Cc1nc(SCC(=O)NC2CC2)c2c(C)c(C)sc2n1` gave RXFP1 antag -6.0, gsp ag 10.1%[15.4 µM], RXFP1 agonist 15.7% and gsp antag -4.1%.
O=C(O)CCCCCN1C(=O)/C(=C/c2cn(-c3ccccc3)nc2-c2cccs2)SC1=S was read as RXFP1 antag -25.0, gsp ag inconclusive and gsp antag 35.5µM*.
S=c1[nH]c2nc(Cl)c(Cl)nc2[nH]1 was read as RXFP1 antag 2.5 and gsp ag 12.6µM*.
For CCOC(=O)C1C(=O)Oc2ccc3ccccc3c2C1C1CCOC1=O (configuration not stated) the results were gsp ag -4.7%, RXFP1 agonist -0.4% and gsp antag 50.1µM*.
`CCOc1cc2[nH]c(=S)n(CCOC)c(=O)c2cc1OCC` gave RXFP1 antag inconclusive, gsp ag 4.47µM*, RXFP1 agonist -0.8% and gsp antag 8.6%.
For Cc1cccc(NC(=O)Cn2cc(S(=O)(=O)N3CCCC3)c(S(=O)(=O)N3CCCC3)c2)c1C the results were RXFP1 antag 3.3 and RXFP1 agonist -2.2%.
For C[C@H]1C[C@H]2[C@@H]3CCC4=CC(=O)C=C[C@]4(C)[C@@]3(F)[C@@H](O)C[C@]2(C)[C@@]1(O)C(=O)CO the results were gsp antag -7.9%.
NNc1nc2c(Cl)ccc(Cl)c2s1 was read as RXFP1 antag -22.8, gsp ag 33.4%[15.4 µM], RXFP1 agonist -2.8% and gsp antag 28.2µM*.
Cc1ccc(C(=O)c2ccc([N+](=O)[O-])cc2)cc1 was read as RXFP1 antag -7.7, gsp ag -6.5%, RXFP1 agonist 1.1% and gsp antag -8.3%.
`Cc1ccc(C)c(NC(=O)Cn2c(=O)n(Cc3ccc4c(c3)OCO4)c(=O)c3oc4ccccc4c32)c1` gave RXFP1 antag 2.0 and RXFP1 agonist 1.6%.
For CCC1(c2ccccc2)SCC(c2ccccc2)=NC1=O (configuration not stated) the results were RXFP1 antag -61.7*, gsp ag 2.9% and gsp antag -15.5%.
